An excerpt weighted towards active compounds, which were near 3.2% of everything screened.
AMA1-RON2 inh: inhibitors of Plasmodium falciparum AMA1-RON2 interaction; hit rate 0.2% among 360,000; AID 720542; AlphaScreen AMA1-biotinylated RON2 peptide binding; Potency, µM (doses to about 58.2 µM), without a hit: at the highest dose activity change, negative = inhibition, actives largely listed as inhibitors;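 also: 0% = vehicle wells and -100% = peptide control; nearly all actives have a fitted effect of over 45% in size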
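AMA1 (3D7) with his tag at 25 nM final met compounds first, then biotinylated RON2 peptide at 25 nM; detection used donor plus acceptor beads, 10 µg/mL apiece, read by AlphaScreen after 30 min at room temperature.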
Tb PYK inh: T. brucei pyruvate kinase inhibition; TbPYK enzyme, Kinase-Glo Plus ATP luminescence, 45 min; Potency, µM (top dose mostly 76.8 µM), without a hit: at the top dose activity, negative = inhibition, most hits filed as inhibitors; hit rate 0.12% among 410,000; also: nearly all actives have a fitted effect of over 50% in size
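Glycolytic pyruvate kinase of T. brucei was incubated with substrate, test compound and 130 uM ADP for 45 minutes at room temperature. Luminescent Kinase-Glo Plus signal was measured after 10 minutes.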
Sm TGR block: S. mansoni TGR enzyme inhibition; Q962Y6; purified TGR, DTNB reduction, TNB absorbance 405 nm; Potency, µM (highest dose often 114 µM), for the others: top-dose activity change, negative = inhibition, most hits filed as inhibitors; hit rate 3% among 360,000; also: nearly all actives have a fitted effect of over 60% in size
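Kinetic colorimetric format: TGR-catalysed, NADPH-driven DTNB reduction monitored via TNB absorbance. Enzyme dispensed at 20 nM; compound exposure 15 min at room temperature before reaction start.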
RE007 growth inh: less growth of the S. pombe RE007 Vpr strain. S. pombe RE007 Vpr strain, BacTiter-Glo ATP luminescence, 24 h. AID 651644. Potency, µM (series often up to 92.2 µM), without a hit: top-dose activity change, negative = less growth, usual class: inhibitors. hit rate 0.21% among 360,000; active = well fitted falling curve with a large enough effect; inconclusive = small, poorly fitted or top-dose-only effect; inactive = no such curve, though single readings can be large or run the other way; also: nearly all actives have a fitted effect of over 50% in size
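Fission yeast RE007 carrying one integrated HIV-1 vpr copy, seeded at OD 0.01 in PMG+AL medium with 23 nL pinned compound. Grown 24 h at 30 degrees; viability read by BacTiter-Glo luminescence after 5 min.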
LmPK inh: blocks Leishmania mexicana pyruvate kinase activity; Q27686; purified LmPK, Kinase-Glo ATP luminescence, 1 h; Potency, µM (doses to about 57.5 µM), without a hit: at the highest dose activity change, negative = inhibition, most hits filed as inhibitors; hit rate 0.37% among 290,000; AID 1721
Target sequence (Q27686 whole entry, looked up): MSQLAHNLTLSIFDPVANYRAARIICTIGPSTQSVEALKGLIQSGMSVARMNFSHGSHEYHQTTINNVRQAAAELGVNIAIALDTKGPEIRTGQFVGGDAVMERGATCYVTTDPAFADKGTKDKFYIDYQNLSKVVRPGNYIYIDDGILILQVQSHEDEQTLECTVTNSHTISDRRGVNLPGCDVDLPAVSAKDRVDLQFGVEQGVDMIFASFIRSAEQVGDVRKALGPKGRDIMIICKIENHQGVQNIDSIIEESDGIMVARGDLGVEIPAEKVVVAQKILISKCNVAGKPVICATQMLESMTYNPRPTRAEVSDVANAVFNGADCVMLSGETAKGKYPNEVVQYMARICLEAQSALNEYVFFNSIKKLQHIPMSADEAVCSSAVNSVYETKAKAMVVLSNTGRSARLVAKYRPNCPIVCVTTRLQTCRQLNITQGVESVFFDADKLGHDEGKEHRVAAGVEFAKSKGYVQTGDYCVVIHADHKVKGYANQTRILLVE
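Screened at intermediate enzyme activity to detect both inhibitors and activators: LmPK at 0.1 nM, with a 0.5 nM enzyme column as activation reference. PEP 0.5 mM, ADP 0.1 mM; ATP detected by luminescence after 1 h.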
The depositor's hits bear a star; u = inconclusive; x = not tested or not shown; [ ] = another dose, or the depositor's remark. Unless noted, calls follow the shape of the dose curve; as a rule, active = well fitted curve in the direction sought with a large enough effect; inconclusive = small, poorly fitted or top-dose-only effect, or another doubt; inactive = no such curve, though single readings can be large; an effect the other way counts as inactive or inconclusive. Unless noted, % is scaled to controls: 0 for no effect and ±100 for the full control effect; potency is read from the fitted curve at half-maximal effect.

SMILES	AMA1-RON2 inh	Tb PYK inh	Sm TGR block	RE007 growth inh	LmPK inh
COc1ccc(S(=O)(=O)Nc2ccc3c(c2)CCCN3S(=O)(=O)c2ccc(C)cc2)cc1F	x	-13.2%	-18.4%	x	x
NN1C(=O)/C(=C\c2ccco2)SC1=S	-28.3%	-8.2%	11.2µM*	u	8.3%
O=C(CS(=O)c1ccc(C(F)(F)F)cc1[N+](=O)[O-])Oc1ccccc1 (centres undefined)	-19.4%	-2.3%	35.5µM*	44.7µM*	10.1%
CC(=O)c1ccc(NC(=O)c2c3c(nc4ccccc24)C(=O)N(C2CCCCC2)C3)cc1	x	2.3%	0.9%	x	x
O=C(Nc1cccc(Cl)c1)c1cnc2sc(N3CCCC3)nn2c1=O	x	-7.7%	1.1%	x	x
CC(=O)Nc1ccc(-c2cn3cc(C)ccc3n2)cc1	0.0%	0.9%	6.6%	-7.5%	-11.5%
CCC(=O)NC(c1ccco1)c1cc(Br)c2cccnc2c1O (centres undefined)	x	-3.1%	35.5µM*	x	x
O=C1c2ccccc2CC1Sc1nnc(-c2ccncc2)o1 (centres undefined)	4.0%	-13.4%	15.8µM*	-28.4%	-4.9%
CCOC(=O)Nc1ccc2c(c1)N(C(=O)CCN(CC)CC)c1ccccc1S2=O (centres undefined)	-0.1%	5.6%	4.47µM*	-1.5%	0.6%
CCCCC1(C)OC(=O)C(=Cc2ccc(-c3ccc(Cl)c(C(=O)O)c3)o2)C(=O)O1 (centres undefined)	2.0%	u	-8.9%	0.2%	11.6%
COc1ccc(-c2ccc(SCC(=O)NCc3ccco3)nn2)cc1	-25.0%	3.7%	-20.7%	-5.3%	0.8%
COCC1=C(C(=O)OC(C)OC(=O)OC(C)C)N2C(=O)C(NC(=O)/C(=N\OC)c3csc(N)n3)C2SC1 (centres undefined)	x	-3.1%	x	x	x
COc1ccc2c(Sc3ccc(C)cc3)c(C(=O)NCc3ccc(F)cc3)[nH]c2c1	x	0.5%	44.7µM*	x	x
COC(=O)c1cccc(NC(=O)c2onc3c2CCCC3)c1	-23.1%	-25.5%	-7.8%	u	u
CCCOc1ccccc1NC(=O)/C=C/C(N)=O	-1.7%	-11.8%	3.16µM*	u	3.4%
Cc1ccc(N2C(=O)N(CC(=O)Nc3cccc(Cl)c3)C(=O)C2C)cc1 (centres undefined)	-25.0%	-9.7%	-6.1%	2.8%	x
CSc1ccccc1C(=O)C1CCCN(C(=O)c2csnn2)C1 (centres undefined)	11.0%	-1.5%	-3.7%	1.2%	3.7%
COC(=O)c1ccc(-n2c(C)cc(C(=O)CCl)c2C)cc1	-13.4%	-1.4%	4.47µM*	25.1µM*	0.3%
CCOC(=O)c1ccc(NC(=O)c2nc(S(=O)(=O)Cc3ccccc3)ncc2Cl)cc1	0.1%	5.4%	8.91µM*	-1.6%	-10.1%
NC(=O)c1ccccc1N/C=C/C(=O)c1ccccc1	-8.1%	x	u	-4.2%[3.69 µM]	7.94µM*
O=C(Nc1ccc2oc(=O)ccc2c1)c1ccc(-c2cccc([N+](=O)[O-])c2)o1	7.2%	-1.8%	50.1µM*	-1.3%	4.3%
COc1cc(C2NC(=O)c3ccccc3O2)cc(OC)c1OC (centres undefined)	1.4%	-1.0%	0.0%	-3.8%	3.1%
Cc1ccccc1NC(=O)C1Cc2ccccc2CN1C(=O)c1ccco1 (centres undefined)	4.0%	-13.6%	11.2µM*	-3.7%	-1.1%
CCn1c(C)nc([N+](=O)[O-])c1Sc1ccc(F)cc1	4.8%	8.9%	39.8µM*	-12.0%	2.4%
CC(=O)NC(=S)Nc1cc(C(F)(F)F)ccc1N1CCOCC1	1.0%	-1.4%	-26.7%	-7.9%	-3.0%
SMILES	AMA1-RON2 inh	Tb PYK inh	Sm TGR block	RE007 growth inh	LmPK inh
Cc1nn(CCO)c2nc(-c3cccs3)cc(C(F)(F)F)c12	-13.6%	7.4%	25.1µM*	-12.8%	-1.8%
COc1cccc(-n2c(-c3ccc4[nH]c(C)c(C)c4c3)n[nH]c2=S)c1	34.2%	7.94µM*	-4.2%	-2.4%	-4.1%
CCOc1cc(/C=N/N=C2/NC(=O)C(CC(=O)O)S2)ccc1OCc1ccccc1Cl (centres undefined)	20.5%	-15.9%	-13.3%	-11.1%	22.4µM*
C=CCN(CC=C)Cc1cc(=O)oc2ccc3ccccc3c12	29.8%	2.4%	x	-26.8%	x
N=c1c(S(=O)(=O)c2ccc(Cl)cc2)cc2c(=O)n3ccccc3nc2n1CCN1CCOCC1	25.6%	2.7%	44.7µM*	18.4%	7.0%
FC(F)(F)c1cccc(NC(=S)Nc2ccc(Cl)cc2Cl)c1	13.9%	-12.1%	22.4µM*	0.4%	1.7%
CCOc1ccc(-c2nnc(SCC(=O)Nc3ccc(C)cc3Cl)o2)cc1	x	0.3%	17.8µM*	x	x
O=C(NCCCN1CCN(c2ccccc2F)CC1)c1sc2ncccc2c1-n1cccc1	x	-2.8%	-33.8%	x	x
O=C(C1=C[C@H](C2CC2)C[C@H](OCCCCO)O1)N1CCN(Cc2ccccc2)CC1	10.4%	0.7%	25.1µM*	2.4%	0.7%
COc1ccc(NC(=O)c2c(NCc3cccs3)sc3c2CCCCC3)cc1	x	u	17.8µM*	x	x
CCOc1ccc(NC(=O)C(=O)c2cc(C)n(-c3cc(C)cc(C)c3)c2C)cc1	x	-13.0%	1.2%	x	x
O=C(C1CCN(C2CC(=O)N(Cc3ccccc3)C2=O)CC1)N1CCCCCC1 (centres undefined)	6.5%	6.8%	22.4µM*	u	-5.7%
CN(C(=S)Nc1ccc(Oc2ccccc2)cc1)c1ccc(O)cc1	-8.2%	-22.9%	39.8µM*	3.8%	1.7%
O=S(=O)(c1ccc(Br)cc1)c1nc(-c2ccco2)oc1NCCCn1ccnc1	-19.0%	-1.8%	22.4µM*	7.1%	x
Cc1cccc(N2C(=O)CC(N3CCN(c4ccc(Cl)cc4)CC3)C2=O)c1 (centres undefined)	-1.2%	2.5%	-20.0%	-1.4%	3.4%
Cc1nc2cc(N3CCCCC3)c(NC(=O)c3cccnc3)cc2c(=O)n1Cc1ccccc1	-10.0%	0.8%	0.0%	-16.7%	-0.7%
CCn1c(SCC(=O)c2ccc(F)cc2)nnc1-c1ccoc1C	10.8%	-9.5%	39.8µM*	-0.7%	-9.0%
CCOc1ccc(C(=O)NCCc2csc(-c3ccc(C(F)(F)F)cc3)n2)cc1OCC	x	-4.0%	9.2%	x	x
C=CCOC(=O)C1=C(C)OC(N)=C(C#N)C1c1ccoc1 (centres undefined)	9.1%	-4.9%	20µM*	3.7%	8.8%
CC(C)(C)c1cnnn1-c1ccc(C(=O)CCl)cc1	1.7%	-3.5%	8.91µM*	3.1%	0.9%
COc1ccc(CCNC(=O)Cc2c(C)c3cc4c(C(C)(C)C)coc4c(C)c3oc2=O)cc1	x	-7.9%	3.2%	x	x
CCOc1cc(OCC)c(C(=O)CCC(=O)O)cc1OCC	x	-9.0%	x	x	x
COC(=O)CCC(=O)OC1(C)C(=O)C2=COC(c3ccc(OC)cc3)=CC2=C(Br)C1=O (centres undefined)	u	-11.9%	7.94µM*	u	-13.4%
Fc1cccc(NC(=S)Nc2cccnc2)c1	2.7%	-1.2%	17.8µM*	30.5%	-5.3%
NS(=O)(=O)c1ccc(CCNC(=O)C2Cc3ccccc3CN2C(=O)c2ccco2)cc1 (centres undefined)	31.5%	-6.6%	-5.6%	4.2%	5.4%
O=C(CNc1ccc(C(F)(F)F)cc1[N+](=O)[O-])OCC(=O)c1ccccc1	-19.5%	-2.0%	2.4%	u	6.2%
Cc1ccc(C(O)(CCN2CCCCC2)c2ccccc2)cc1 (centres undefined)	-4.2%	-2.9%	11.2µM*	x	-3.5%
